Source: PubChem BioAssay (NCI)
About 83,000 compounds went through this panel and 20% of them were active in at least one assay; those are over-represented in the sample as a whole.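 A percent growth of 40 corresponds to 60% growth inhibition; 0 means no net growth; -100 means all cells died. Active threshold: below 10.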 Calls of active or inactive are those of the source.

Legend:
Test in all cases: NCI-60 one-dose screen, 48 h (100 = growth as untreated, 0 = no growth, -100 = all killed)
Settings in all cases: 10 µM unless noted
NCI-H23 lung = test system: NCI-H23 lung
NCI-H226 lung = test system: NCI-H226 lung
NCI-H322M lung = test system: NCI-H322M lung
HOP-62 NSCLC = test system: HOP-62 NSCLC
NCI-H460 lung = test system: NCI-H460 lung
HOP-92 NSCLC = test system: HOP-92 NSCLC
NCI-H522 lung = test system: NCI-H522 lung
A549/ATCC NSCLC = test system: A549/ATCC NSCLC
786-0 renal = test system: 786-0 renal
COLO 205 colon = test system: COLO 205 colon
DU-145 prostate = test system: DU-145 prostate
K-562 leukemia = test system: K-562 leukemia
MALME-3M melanoma = test system: MALME-3M melanoma
MDA-MB-231 breast = test system: MDA-MB-231 breast
RXF 393 renal = test system: RXF 393 renal
SF-268 CNS = test system: SF-268 CNS
SF-295 CNS = test system: SF-295 CNS
SF-539 CNS = test system: SF-539 CNS
UACC-257 melanoma = test system: UACC-257 melanoma
M14 melanoma = test system: M14 melanoma

Measured: growth

C=CC(=O)Nc1cccc(Oc2nccc(Nc3nnc(-c4ccc(Br)cc4)s3)n2)c1
inactive: NCI-H23 lung 90.8% | NCI-H226 lung 105% | NCI-H322M lung 110% | HOP-62 NSCLC 91% | NCI-H460 lung 101% | HOP-92 NSCLC 92% | NCI-H522 lung 84.4% | A549/ATCC NSCLC 100% | 786-0 renal 101% | COLO 205 colon 108% | DU-145 prostate 103% | K-562 leukemia 92.6% | MALME-3M melanoma 112% | MDA-MB-231 breast 88.2% | RXF 393 renal 101% | SF-268 CNS 93.6% | SF-295 CNS 96% | SF-539 CNS 99.7% | UACC-257 melanoma 105% | M14 melanoma 116%

CC(C)(C)CC(C)(C)Nc1c(-c2c(O)c3ccccc3oc2=O)nc2sc3ccccc3n12
active: SF-295 CNS 3.5%
inactive: NCI-H23 lung 44.1% | NCI-H226 lung 56.7% | NCI-H322M lung 42.5% | HOP-62 NSCLC 23.1% | NCI-H460 lung 16.6% | HOP-92 NSCLC 10.8% | NCI-H522 lung 32.8% | A549/ATCC NSCLC 30.9% | 786-0 renal 35.6% | COLO 205 colon 28.7% | DU-145 prostate 53.7% | K-562 leukemia 11.8% | MALME-3M melanoma 50.7% | MDA-MB-231 breast 61.9% | RXF 393 renal 65.9% | SF-268 CNS 48% | SF-539 CNS 44% | UACC-257 melanoma 38.1% | M14 melanoma 41.7%

CCCCCc1ccc(S(=O)(=O)Nc2ccc3nc(N)oc3c2)cc1
inactive: NCI-H23 lung 40.2% | NCI-H226 lung 46.3% | NCI-H322M lung 96.9% | HOP-62 NSCLC 78.5% | NCI-H460 lung 60.8% | HOP-92 NSCLC 19.5% | NCI-H522 lung 43.7% | A549/ATCC NSCLC 53.2% | 786-0 renal 72.4% | COLO 205 colon 72.4% | DU-145 prostate 74.2% | K-562 leukemia 27.9% | MALME-3M melanoma 89.8% | MDA-MB-231 breast 64.3% | RXF 393 renal 77.4% | SF-268 CNS 51.1% | SF-295 CNS 30.8% | SF-539 CNS 71.3% | UACC-257 melanoma 34.4% | M14 melanoma 73.1%

CCNC(=O)N1CCc2c(Br)c3c(c(OC)c2C1Cc1ccc(OC)cc1)OCO3 (stereo not given)
active: COLO 205 colon 3.06%
inactive: NCI-H23 lung 60.8% | NCI-H226 lung 70.8% | NCI-H322M lung 52.9% | HOP-62 NSCLC 36.3% | NCI-H460 lung 15.2% | HOP-92 NSCLC 40.6% | NCI-H522 lung 25.5% | A549/ATCC NSCLC 34.2% | 786-0 renal 31.2% | DU-145 prostate 54.5% | K-562 leukemia 20% | MALME-3M melanoma 33.8% | MDA-MB-231 breast 47.3% | RXF 393 renal 17% | SF-268 CNS 43.5% | SF-295 CNS 25.5% | SF-539 CNS 22.6% | UACC-257 melanoma 65.4% | M14 melanoma 11.6%

CC(=O)c1c(Nc2cccc(F)c2)[nH]c2c(Cl)cc(Cl)c(Cl)c2c1=O
active: NCI-H23 lung 3.83% | NCI-H226 lung -4.3% | NCI-H322M lung 9.02% | HOP-62 NSCLC -10.1% | NCI-H460 lung 3.6% | HOP-92 NSCLC -14.2% | NCI-H522 lung -8.41% | A549/ATCC NSCLC 4.98% | COLO 205 colon -63.4% | K-562 leukemia 7.81% | MALME-3M melanoma -18.6% | MDA-MB-231 breast -3.57% | RXF 393 renal 4.14% | SF-295 CNS -28.4% | SF-539 CNS 4.02% | UACC-257 melanoma -14.2% | M14 melanoma 6.55%
inactive: 786-0 renal 12.2% | DU-145 prostate 25.2% | SF-268 CNS 19.2%

Cc1ccc(S(=O)(=O)N2CCCN(c3nc(-c4ccccc4)nc4nc(-c5ccccc5)oc34)CC2)cc1
inactive: NCI-H23 lung 100% | NCI-H226 lung 99.5% | NCI-H322M lung 97.3% | HOP-62 NSCLC 101% | NCI-H460 lung 103% | HOP-92 NSCLC 110% | NCI-H522 lung 83.6% | A549/ATCC NSCLC 106% | 786-0 renal 102% | COLO 205 colon 124% | DU-145 prostate 113% | K-562 leukemia 97.3% | MALME-3M melanoma 111% | MDA-MB-231 breast 96.8% | RXF 393 renal 128% | SF-268 CNS 106% | SF-295 CNS 105% | SF-539 CNS 96% | UACC-257 melanoma 108% | M14 melanoma 110%

Cc1ccc2cnc(N)c(C#Cc3cc(C(=O)Nc4ccc(CN5CCN(C)CC5)c(C(F)(F)F)c4)cnc3C)c2c1
inactive: NCI-H322M lung 17.8% | SF-268 CNS 17.4% | SF-295 CNS 37.4% | UACC-257 melanoma 31.9%
active: NCI-H23 lung -29.6% | NCI-H226 lung 7.1% | HOP-62 NSCLC -35.9% | NCI-H460 lung -83% | HOP-92 NSCLC -32% | NCI-H522 lung -10.2% | A549/ATCC NSCLC -85.5% | 786-0 renal -82.8% | COLO 205 colon -41.2% | DU-145 prostate -95% | K-562 leukemia -43% | MALME-3M melanoma -74.7% | MDA-MB-231 breast -70.5% | RXF 393 renal -91.2% | SF-539 CNS -85.9% | M14 melanoma -90.3%
